Reference: PubChem BioAssay (Tox21)
Records with an inconclusive call do not appear. The source made the active and inactive calls. Unless noted, the call rests on the fitted dose curve; in most records, active means well fitted curve in the direction sought with a large enough effect in the repeat runs; inconclusive means weak or mixed curves; inactive means no such curve, though single readings can be large; an effect the other way counts as inactive or inconclusive.

Experiments:
[1] = qHTS assay for small molecules that induce genotoxicity in human embryonic kidney cells expressing luciferase-tagged ATAD5 (AID 651632); further: nearly all actives have a fitted effect of over 15% in size
How it was run: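 Genotoxicity read-out via ATAD5-luciferase: HEK293T cells, 16 hr compound incubation at 37C, Amplite detection.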

[2] = qHTS assay for small molecule agonists of the p53 signaling pathway - cell viability (AID 651633; calls by dose curve; further: nearly all actives have a fitted effect of over 30% in size; further: potency means the concentration at half of the fitted maximal effect)
How it was run: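 p53RE-bla cells, seeded at 4,000 per well and rested 5 h at 37 C/5% CO2, received compounds in DMSO for 16 h at 37 C. CellTiter-Glo was then added, and luminescence was read after 30 min at room temperature to gauge cytotoxicity.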

[3] = qHTS assay for small molecule disruptors of the mitochondrial membrane potential - cell viability (AID 720634; calls by dose curve;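 further: human HepG2 liver cancer cells; series mostly up to about 83 µM; nearly all actives have a fitted effect of over 20% in size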)
How it was run: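 Human hepatoma HepG2 cells were treated for 1 hr with test chemicals, then given m-MPI dye and CellTiter-Glo. Cell viability reflects luminescence proportional to cellular ATP.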

[4] = qHTS assay to test for compound auto fluorescence at 590 nm (red) in HepG2 cells (AID 720674)
How it was run: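 Intrinsic compound fluorescence in the red window (Ex/Em 540/590 nm) is measured in attached HepG2 cells exposed for 1 hr, DMSO vehicle as baseline, benchmarked to Rose Bengal sodium.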

[5] = qHTS assay to test for compound auto fluorescence at 535 nm (green) in HepG2 cells (AID 720675)
[6] = qHTS assay to test for compound auto fluorescence at 460 nm (blue) in HEK293 cells (AID 720678)
How it was run: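 Intrinsic compound fluorescence is recorded in live HEK293 cultures after overnight incubation at 37C, 5% CO2, using excitation 405 nm and emission 460 nm. Values are referenced to triamterene.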

[7] = qHTS assay to test for compound auto fluorescence at 590 nm (red) in HEK293 cells (AID 720679)
How it was run: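 Red autofluorescence, HEK293 cells: 2,000 cells/well; attach 4-5 hr 37C; add 23 nL cpd or DMSO; incubate o/n 37C 5% CO2; read Ex540/Em590; Rose Bengal sodium reference.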

[8] = qHTS assay to test for compound auto fluorescence at 535 nm (green) in HEK293 cells (AID 720680)
[9] = qHTS assay to test for compound auto fluorescence at 460 nm (blue) in HEK293 cell free culture (AID 720681)
How it was run: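 Test compounds were pinned into cell-free culture medium (DMEM with 10% FBS) and fluorescence was read directly at Ex/Em 405/460 nm. Signals were expressed as fluorescence equivalents of triamterene, with DMSO vehicle as control.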

[10] = qHTS assay to test for compound auto fluorescence at 535 nm (green) in HEK293 cell free culture (AID 720682)
How it was run: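 Each library compound, or DMSO control, is added by pintool to medium alone, comprising DMEM and 10% FBS. Emission at 535 nm following 485 nm excitation is quantified against fluorescein.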

[11] = qHTS assay to test for compound auto fluorescence at 590 nm (red) in HEK293 cell free culture (AID 720683)
How it was run: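 Tox21 10K library compounds were pinned into cell-free DMEM with 10% FBS and fluorescence was read at excitation 540 nm. Activity is expressed as Rose Bengal sodium equivalency.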

[12] = qHTS assay to test for compound auto fluorescence at 590 nm (red) in HepG2 cell free culture (AID 720684)
How it was run: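 Measured in medium alone (MEM containing 10% FBS) following pintool addition of compound; emission at 590 nm with 540 nm excitation, referenced to Rose Bengal sodium.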

[13] = qHTS assay to test for compound auto fluorescence at 460 nm (blue) in HepG2 cell free culture (AID 720685)
How it was run: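 Compound (23 nL) or DMSO pinned into cell-free MEM with 10% FBS; blue fluorescence read at 405/460 nm excitation/emission, expressed as auto-fluorescence equivalency to triamterene.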

[14] = qHTS assay to test for compound auto fluorescence at 535 nm (green) in HepG2 cell free culture (AID 720686)
[15] = qHTS assay to test for compound auto fluorescence at 460 nm (blue) in HepG2 cells (AID 720687)
How it was run: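 Cells (2,000/well in MEM with 10% FBS) attached overnight at 37 C, then were exposed to compound or DMSO for 1 hr at 37 C, 5% CO2. Fluorescence read at Ex/Em 405/460 nm, expressed as triamterene-equivalent signal.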

[16] = molecular target: Glucocorticoid receptor (Homo sapiens) (UniProt P04150); experiment: qHTS assay to identify small molecule agonists of the glucocorticoid receptor (GR) signaling pathway (AID 720691; active means well fitted activation curve with a large enough effect in the signal ratio in the repeat runs, not every such curve was filed as active; the % refers to the signal ratio)
How it was run: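 Beta-lactamase reporter activity, read as fluorescence intensity, was measured in GR-bla HeLa cells exposed to compounds for 18 h at 37 C and then loaded with LiveBLAzer B/G FRET substrate for 2 h at room temperature.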

[17] = qHTS assay for small molecules that induce genotoxicity in human embryonic kidney cells expressing luciferase-tagged ATAD5 - cell viability (AID 651634; calls by dose curve; further: nearly all actives have a fitted effect of over 25% in size)
How it was run: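 Live-cell protease activity (CellTiter-Fluor, fluorescence) indicates viability. HEK293T cells with luciferase-tagged ATAD5; 15.5 hr compound treatment at 37C.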

[18] = molecular target: Glucocorticoid receptor (Homo sapiens) (UniProt P04150); experiment: qHTS assay to identify small molecule antagonists of the glucocorticoid receptor (GR) signaling pathway (AID 720692; active means well fitted inhibition curve with a large enough effect in the signal ratio in the repeat runs, not every such curve was filed as active; the % refers to the signal ratio)
How it was run: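 Fluorescence from cleaved LiveBLAzer B/G FRET substrate reports GRE-driven beta-lactamase in HeLa cells; compounds are tested against 5 nM dexamethasone (final) over 18 h at 37 C, substrate incubation 2 h at room temperature.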

Measured: Potency

Glucocorticoid receptor (Homo sapiens), sequence (P04150 whole entry, looked up): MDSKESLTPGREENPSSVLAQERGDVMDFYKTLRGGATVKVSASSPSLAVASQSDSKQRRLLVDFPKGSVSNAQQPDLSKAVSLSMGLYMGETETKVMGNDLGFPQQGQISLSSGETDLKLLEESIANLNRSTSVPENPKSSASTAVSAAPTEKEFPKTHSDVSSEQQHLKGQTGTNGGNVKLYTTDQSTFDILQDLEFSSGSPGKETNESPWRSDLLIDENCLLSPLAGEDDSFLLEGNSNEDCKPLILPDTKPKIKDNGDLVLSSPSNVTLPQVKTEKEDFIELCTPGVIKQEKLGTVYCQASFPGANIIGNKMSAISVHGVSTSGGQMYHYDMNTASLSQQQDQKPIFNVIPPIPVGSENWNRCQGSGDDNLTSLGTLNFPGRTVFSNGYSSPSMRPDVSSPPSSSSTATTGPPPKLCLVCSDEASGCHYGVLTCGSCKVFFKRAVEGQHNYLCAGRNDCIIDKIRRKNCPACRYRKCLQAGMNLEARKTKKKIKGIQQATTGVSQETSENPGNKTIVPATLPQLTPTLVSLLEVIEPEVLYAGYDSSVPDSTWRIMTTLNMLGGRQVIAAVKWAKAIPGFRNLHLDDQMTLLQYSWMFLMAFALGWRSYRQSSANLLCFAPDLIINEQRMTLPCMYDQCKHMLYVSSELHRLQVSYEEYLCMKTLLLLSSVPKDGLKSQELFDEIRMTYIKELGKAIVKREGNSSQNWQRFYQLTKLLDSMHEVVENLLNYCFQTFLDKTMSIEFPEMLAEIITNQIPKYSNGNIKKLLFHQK

OCCN1CCN(CCCN2c3ccccc3Sc3ccc(C(F)(F)F)cc32)CC1
active: [2] 26.6 µM
inactive: [1] | [3] | [4] | [5] | [6] | [7] | [8] | [9] | [10] | [11] | [12] | [13] | [14] | [15] | [16]

CC(C(=O)O)c1ccc2c(c1)[nH]c1ccc(Cl)cc12 (stereo not given)
inactive: [1] | [2] | [17] | [3] | [4] | [5] | [6] | [8] | [9] | [10] | [11] | [13] | [14] | [15] | [16] | [18]

CN1CCN2c3ccccc3Cc3ccccc3C2C1 (stereo not given)
inactive: [1] | [17] | [3] | [4] | [5] | [6] | [7] | [8] | [9] | [10] | [11] | [14] | [15]
